# Assay outcomes (PubChem BioAssay)
# This is a sample that favours compounds with a hit; in the whole collection about 3.5% have one here.
# MITF inh = inhibitors of human MITF; O75030; AlphaScreen MITF homodimerization, bead proximity signal; inhibition, % at 2.6 µM; hit rate 0.91% among 650,000; in the data active means inhibition above about 50%;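 further: 0% = vehicle wells with protein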
# GPR151 ag = activators of human GPR151; activation, % at 11.2 µM; AID 1508602; hit rate 1% among 650,000; PathHunter beta-arrestin GPR151 cells, luminescence; Q8TDV0; in the data active means activation above about 4.9%;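 further: 0% = median of compound wells and 100% = cells with positive control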
# FBW7 act = human FBW7 E3 ligase activation, primary screen | Q969H0 | AlphaScreen FBW7–phospho-cyclin E peptide binding, activator screen | normalized activity (activation), % at 26.1 µM | hit rate 0.13% among 650,000 | AID 1259310; in the data active means normalized activity above about 1.9%;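 further: purified mutant Fbw7 with reduced substrate affinity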
# TEAD-YAP block = TEAD-YAP interaction inhibition; HEK-TIYL cells, TEAD-Gal4/YAP UAS-luciferase luminescence; inhibition, % at 9.12 µM; hit rate 1.4% among 640,000; AID 1259422; in the data active means inhibition above about 32%;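 further: 0% = median of test compound wells and 100% = reference inhibitor wells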
# GPR151 confirm = confirmation of human GPR151 activators; shares compounds with GPR151 ag; GPR151 PathHunter beta-arrestin cells, luminescence, 90 min; % of EA-reagent control over plate median; activation, % at 11.2 µM; 6,700 tested, under 10 active;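 active means mean percent activation across replicates above the confirmation screen cutoff of 4.91%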
# GPR119 counter = activates human GPR119 in a GPR151 counter-screen; shares compounds with GPR151 ag; GPR119 PathHunter beta-arrestin cells, luminescence, 90 min; 0 = compound-well median, 100 = enzyme-acceptor control; activation, % at 11.2 µM; hit rate 0.3% among 6,700; AID 1508611;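 active means mean percent activation in the counterscreen above 29.09%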;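 further: counterscreen on off-target GPR119 to flag nonselective hits from the GPR151 activator screen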
# Target sequence (Q8TDV5 whole entry, looked up): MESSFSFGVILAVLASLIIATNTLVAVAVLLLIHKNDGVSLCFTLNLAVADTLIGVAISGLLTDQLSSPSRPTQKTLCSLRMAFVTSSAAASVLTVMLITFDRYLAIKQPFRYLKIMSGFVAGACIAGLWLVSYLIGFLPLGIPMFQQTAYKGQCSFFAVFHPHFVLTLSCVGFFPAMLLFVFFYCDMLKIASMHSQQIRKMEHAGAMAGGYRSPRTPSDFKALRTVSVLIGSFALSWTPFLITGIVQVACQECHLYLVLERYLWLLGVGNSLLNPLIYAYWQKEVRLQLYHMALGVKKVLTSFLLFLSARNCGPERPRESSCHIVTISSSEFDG
# * = called active by the depositor; x = no result shown; ! = not active in a repeat.
SMILES,MITF inh,GPR151 ag,FBW7 act,TEAD-YAP block,GPR151 confirm,GPR119 counter
CCCNC(=O)c1ccc(-c2ccc(C(=O)NC3CC3)cc2)s1,-6.2,-10.7,0.0,-1.9,x,x
O=C(c1cc(Cl)cc(Cl)c1)N1CCN(C(=O)c2cc(Cl)cc(Cl)c2)CC1,-3.0,0.5,-0.1,4.9,x,x
CCOC(=O)c1c(NC(=S)NC(=O)N(C)C)sc(C)c1-c1cccs1,1.3,5.1*,-0.1,-0.2,0.7,6.8
CCN(CC)c1ccc(C(=O)Nc2nc3c(s2)C(=O)CC(C)(C)C3)cc1,1.3,5.2*,0.0,1.0,-0.3,2.6
CCN=C1SC(CC(=O)Nc2sc(C)c(C)c2C(=O)OC)C(=O)N1CC (stereo unspecified),-9.6,6.0*!,-0.2,2.9,2.2,7.0
Cc1cccn2c(CN[C@@H](CC(C)C)C(N)=O)c(C(=O)N3CCCCC3)nc12,1.2,1.2,-0.1,9.6,x,x
O=C(COc1ccccc1F)N1CCCCC1,9.8,2.3,-0.3,-25.2,x,x
Cn1c(=O)n(CCBr)c2ccccc21,18.6,0.3,0.4,1.8,x,x
OCCC1CN(Cc2cc3ccccc3o2)CCN1Cc1cccs1 (stereo unspecified),2.4,0.0,0.0,-9.4,x,x
C=CCNC(=O)COc1ccc(S(=O)(=O)NC(C)c2ccccc2)cc1Cl (stereo unspecified),-0.5,2.2,0.2,-0.5,x,x
COCCCNC(=O)c1ccc2c(c1)NC(=O)/C(=C\c1ccc(OC)cc1)S2,-1.2,7.2*,-0.1,5.7,-0.1,-0.5
CCOc1ccc(/C=C2/N=C(c3cncc(Br)c3)OC2=O)cc1,17.6,5.0*,-0.1,3.9,-0.4,-10.8
Cc1ccc(CN2CCN(Cc3ccc4c(c3)OCCO4)CC2CCO)o1 (stereo unspecified),7.6,5.9*,0.0,3.2,0.6,12.0
Cc1ccc(N2C(=O)SC(Nc3ccccc3)C2=O)cc1 (stereo unspecified),13.1,0.6,0.1,-42.8,x,x
COC(=O)C1=C(C)NC(=O)NC1c1cc(Br)c(OC)c(OC)c1 (stereo unspecified),-12.8,-2.1,0.0,-8.3,x,x
O=S(=O)(NCCSc1nnnn1-c1ccccc1)c1ccccc1,-1.1,8.7*,-0.2,-2.7,0.2,13.4
COc1ccc(NC(=O)N(CCCO)Cc2cc3cccc(C)c3[nH]c2=O)cc1,4.0,-0.4,0.1,-3.4,x,x
CC1CCCCN1CCNC(=O)C1(S(=O)(=O)c2ccc(Cl)cc2)CC1 (stereo unspecified),2.6,6.7*,-0.1,-4.1,0.3,16.1
CC(=O)c1ccc(N2CCN(Cc3ccoc3)CC2)cc1,20.3,5.9*,-0.2,-16.8,-0.8,-6.7
CCN(CC)C(=O)C1CCCN(c2ccc([N+](=O)[O-])cc2S(=O)(=O)N2CCCC2)C1 (stereo unspecified),-3.5,7.0*,0.1,-16.8,0.2,14.5
COc1ccc(-c2oc3c(CC=C(C)C)c(O[C@@H]4O[C@H](CO)[C@@H](O)[C@H](O)[C@H]4O)cc(O)c3c(=O)c2O[C@@H]2O[C@@H](C)[C@H](O)[C@@H](O)[C@H]2O)cc1,-3.8,6.8*!,0.0,-0.1,0.3,-7.9
COc1ccc(-c2nnc3sc(NC(=O)c4ccccc4C)nn23)cc1OC,-0.1,8.8*,0.0,-2.2,0.5,1.2
CCOC(=O)CNS(=O)(=O)Cc1ccccc1,19.9,6.8*,0.6,3.6,0.2,-7.4
COc1ccc(OCCCC(=O)Nc2ccc(-c3nnc4n3CCCCC4)cc2)cc1,-0.5,4.6,0.0,0.7,x,x
O=[N+]([O-])c1ccc(Oc2ccc(S(=O)(=O)Nc3ccc(F)cc3)cc2)cc1,3.7,7.5*,0.1,35.5*,0.9,-4.6
SMILES,MITF inh,GPR151 ag,FBW7 act,TEAD-YAP block,GPR151 confirm,GPR119 counter
Cc1cc(=O)nc2c3ccccc3n(C(C)C(=O)NC3CCN(Cc4ccccc4)CC3)n12 (stereo unspecified),0.7,-0.7,-0.1,-0.5,x,x
O=C(N/N=C/c1cccc([N+](=O)[O-])c1)c1cc(O)c(O)c(O)c1,14.9,5.7*,-0.2,-10.1,1.2,3.5
COc1ccc(OC)c(N(CC(=O)Nc2ccccc2F)S(C)(=O)=O)c1,2.3,1.7,0.1,5.6,x,x
CCCC(=O)Nc1ccc(Oc2ccc3c(c2)C(=O)NC3=O)cc1,15.5,-1.4,0.0,-6.1,x,x
Cc1cccc(N=c2sc(C3=c4ccccc4=NC3=O)c(O)n2-c2cccc(C)c2)c1,-2.9,0.4,0.1,1.6,x,x
COc1ccc(O)c(/C=N/NC(=O)CNc2cccc(C)c2)c1,-1.8,-0.1,0.0,7.7,x,x
CC(=O)NCC1CCCN(c2nc3nonc3nc2N2CCSCC2)C1 (stereo unspecified),-0.2,5.5*,-0.1,-4.6,1.2,4.2
Cc1cc(Nc2ccc(N3CCOCC3)cc2)nc(Nc2ccc(C(F)(F)F)cc2)n1,11.0,1.4,-0.1,2.1,x,x
Cc1ccc2c(c1)c(=O)c1ccccc1n2CCCC(=O)NN1C(=O)c2ccccc2C1=O,-1.1,-1.2,0.1,-10.4,x,x
CCOC(=O)C1CCCN(C(=O)/C(C)=C\c2ccccc2)C1 (stereo unspecified),2.1,5.3*,0.3,-1.5,-0.5,-7.0
COC(=O)Cn1c(=O)c2ccccc2n(C)c1=O,1.4,-1.1,0.1,4.4,x,x
O=C(NC(c1ccccc1)c1ccccc1)c1ccccc1Br,13.1,0.5,0.1,-0.7,x,x
COc1cc(C2C(C#N)=C(N)Oc3n[nH]c(-c4ccccc4)c32)ccc1OC(=O)N1CCOCC1 (stereo unspecified),-10.2,-0.8,-0.4,-0.4,x,x
CC(=O)Nc1ccc(NS(=O)(=O)c2ccc([N+](=O)[O-])cc2)cc1,13.2,17.5*,0.7,8.2,0.7,0.7
Cc1nnc(NC(=O)C(C)N2CCCC2)s1 (stereo unspecified),42.6,13.7*,0.1,-3.2,0.8,9.9
O=C(NC1CCCCC1)c1ccc(-n2cccc2)cc1,18.7,5.8*,-0.1,-44.0,0.4,-3.0
Cc1cc(=O)[nH]c2nnc(SCC(=O)N3CCCCCC3)n12,-4.0,6.1*,-0.2,4.0,-0.3,0.1
O=C(NCCN1CCCC1)C1(S(=O)(=O)c2ccc(Cl)cc2)CC1,-0.1,0.8,0.2,5.2,x,x
CCOC(=O)CSc1nnc(NC(=O)c2c(-c3ccccc3Cl)noc2C)s1,11.9,-0.6,-0.1,1.5,x,x
CCOc1ccc(NC(=O)CNC(=O)C2CCCCC2)cc1,5.6,1.7,-0.1,-1.2,x,x
COc1cccc(Nc2nnc(SCC(=O)NNC(=O)C3CC3)s2)c1,2.6,-0.3,-0.1,2.5,x,x
CCCCC/C=C\C/C=C\C/C=C\C[C@H]1O[C@H]1CCCC(=O)O,-2.4,5.8*,x,x,0.3,8.2
CCOc1ccccc1-n1c(=S)sc2c(=O)n(-c3ccccc3C)c(SCC(=O)NCC3CCCO3)nc21 (stereo unspecified),-12.1,-0.4,0.1,-6.1,x,x
CCOC(=O)C1CCN(C(=O)c2ccc3c(c2)nc(C)n3-c2ccc(F)cc2F)CC1,17.9,-2.7,1.0,6.3,x,x
